Shiga toxin inh: blocks Shiga toxin action in Vero cells. Vero cells, Shiga toxin protein synthesis inhibition reporter. inhibition, % at 38.7 µM. actives 9.2% (n = 290,000). AID 2315; in the data active = inhibition mostly above about 28%, no sharp cut-off; inactive = mostly below about 43%; also: 0% is about no effect
Cycloheximide cs: counter-screen for Shiga toxin inhibitors: cycloheximide protein synthesis inhibition. cell reporter, cycloheximide protein synthesis inhibition counterscreen. AID 2314. max response, %. actives 12% (n = 300,000); in the data active = max response mostly above about 13%, no sharp cut-off; inactive = mostly below about 14%; also: read at 38.3 µM for the half of the compounds with a filed dose; 0% is about no effect
Pf growth 48h: inhibits P. falciparum growth in the first generation, 48 h; P. falciparum luciferase growth in erythrocytes, 48 h; actives 5.9% (n = 310,000); Potency, µM (doses to about 28.7 µM), inactives show top-dose activity change, negative = inhibition, most hits filed as inhibitors; AID 504832; also: potency is read from the fitted curve at half-maximal effect; % is scaled to controls: 0 for no effect and ±100 for the full control effect
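Parasite viability was followed by luminescence of a genomically integrated firefly luciferase. Cultures held 0.1% parasitemia at 2% hematocrit (final), incubated under 5% CO2 at 37 C.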
Pf growth 96h: P. falciparum growth inhibition at 96 hour, primary screen for plastid delayed-death inhibitors; Potency, µM (titrated, usually from 28.7 µM), without a hit: top-dose activity change, negative = inhibition, most hits filed as inhibitors; actives 6.9% (n = 320,000); P. falciparum luciferase reporter growth, 96 h; AID 504834; also: potency is read from the fitted curve at half-maximal effect; % is scaled to controls: 0 for no effect and ±100 for the full control effect
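Two parasite generations (96 h, 37 C, 5% CO2) of compound exposure in infected erythrocytes (0.05% parasitemia, 2% hematocrit). Luciferase-reporter P. falciparum; decreased luminescence indicates inhibited growth, aimed at apicoplast-acting delayed death.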
* marks the source's active call; other numbers are inactive results; i = inactive; ? = inconclusive; . = not tested or not shown; [ ] = remark or other dose. Rows were chosen to be rich in hits. Some 21% of all compounds tested hit in one or more screens of this group. Unless noted, calls follow the shape of the dose curve; as a rule, active = well fitted inhibition curve with a large enough effect; inconclusive = small, poorly fitted or top-dose-only effect, or another doubt; inactive = no such curve, though single readings can be large or run the other way.

SMILES	Shiga toxin inh	Cycloheximide cs	Pf growth 48h	Pf growth 96h
O=C(O)c1cccc(-c2ccc3c(c2)OCO3)c1	3	10	7%	3.7µM*
Cc1cc(C)n(-c2nc(SCC(=O)O)c3c4c(sc3n2)CCCC4)n1	11	5	?	?
CCOC(=O)C(Oc1ccc2c(-c3ccccc3)cc(=O)oc2c1C)c1ccccc1 (stereo not drawn)	-2	1	12µM*	?
C[C@@](Cc1ccccc1)(NC(=O)CN)c1ccccc1	.	.	6%	-18%
CC(=O)c1cc2c(cc1NC(=O)c1ccc(C)cc1)OCCO2	12	8	23%	27%
COc1ccc(CNn2c(C)nc3ccccc3c2=O)cc1	23	2	2%	-2%
CN1C(=O)C2C(c3ccc(N(C)C)cc3)NN(Cc3ccccc3)C2C1=O (stereo not drawn)	13	2	-7%	-46%[1.15 µM]
Cc1cccc2c(C(=O)N3CCCCC3)cc(-c3ccccc3)nc12	-5	6	9.3µM*	0%
O=C(O)CCCC(=O)N1CC(=O)Nc2ccccc21	-1	-3	.	.
Cc1ccc(S(=O)(=O)NC(C)(C)CN2CCc3ccccc3C2)cc1	-18	-4	-2%	4%
CC(C1CC2CCC1C2)N1CC(O)=C(c2nc3ccccc3[nH]2)C1=N (stereo not drawn)	12	17	?	3.3µM*
COc1cc(SC#N)ccc1N=Cc1c(C)[nH]n(-c2ccc(C)c(C)c2)c1=O	-8	0	5.2µM*	-28%
CC(CC(F)(F)F)N1CCC(n2nccc2NC(=O)CCCc2ccccc2)CC1 (stereo not drawn)	-11	-4	4%	?
O=C(Nc1nnc(C(F)(F)F)s1)c1cccnc1	65*	39*	113%	.
COc1ccc(CCNC(=O)c2ccccc2NC(=O)CN2CCN(c3ccccc3O)CC2)cc1	.	.	10µM*	7.4µM*
NC(=O)c1ccccc1OCc1nc2ccccc2s1	97*	34*	291%	i
CC(C)c1nnc(NC(=O)CCC(=O)NC2CC2)s1	-2	-11	20%	-19%
CC(C)N1CC(O)=C(c2nc3ccccc3[nH]2)C1=N	77*	52*	78%	18%
COc1ccc(-c2cccc(C(=O)Nc3cccc(C(=O)O)c3)c2)cc1	106*	103*	231%	14%
Cc1ccc(CSc2nc3ccccc3c(=O)n2C)cc1	-5	1	-20%	-13%
Cc1c(CC(=O)N2C[C@H]3C[C@@H](C2)c2cccc(=O)n2C3)c(=O)oc2cc3occ(C(C)(C)C)c3cc12	-8	-2	-27%	8.3µM*
CCCC[C@H](CC)CN1CN(C[C@@H](CC)CCCC)CC(C)(N)C1	.	.	-20%[12.8 µM]	?
CC1=CC(C)[C@@H]2COC(c3ccc(O)cc3)[C@H]1C2C (stereo partly drawn)	-4	-5	?	9.3µM*
CCOc1cc(N2CCOCC2)c(OCC)cc1NC(=O)c1ccccc1	-17	-1	?	-9%
Cc1ccc(C(=O)/C=C/Nc2cccc(O)c2)cc1	-4	9.7*	175%	1%
SMILES	Shiga toxin inh	Cycloheximide cs	Pf growth 48h	Pf growth 96h
Cc1ccccc1S(=O)(=O)c1c(C)cc(C)n(C(C)C)c1=O	13	-4	-21%	?
COC1c2ccccc2C(=O)N1CCc1ccc(Cl)cc1 (stereo not drawn)	41*	16*	22%	?
CN(C)c1ccc(NC(=O)c2ccc3c(c2)nnn3C)cc1	46*	18*	36%	15%
O=C(c1ccco1)N1CCN(Cc2nc(-c3cccs3)no2)CC1	35*	11*	44%	0%
COc1cc(CCN2C(=O)c3cccc4cccc(c34)C2=O)c(S(=O)(=O)N2CCC(C)CC2)cc1OC	13	-5	6.6µM*	?
CC(=O)Nc1ccc(S(=O)(=O)NNc2ccc([N+](=O)[O-])cc2)cc1	-2	-2	23%	?
Cc1cccc2cc(C#N)c(NCCNC(=S)NCCCN3CCOCC3)nc12	-12	-2	10µM*	-17%
Cc1ccc(Nc2nc(N)nc(CSc3ncccn3)n2)cc1	68*	29*	.	89%
CCCCN(C(=O)c1cc2c(s1)CCC2)c1c(N)n(CCC)c(=O)[nH]c1=O	.	.	4%	25%
CCOc1ccc(N2CC(C(=O)NC3=NCCS3)CC2=O)cc1 (stereo not drawn)	-6	-3	13%	23%
COc1ccc2c(c1)nc1n2CN(CC2CCCO2)CN1Cc1ccccc1 (stereo not drawn)	49*	32*	9.3µM*	12µM*
Cc1ccc(CNC(=O)COC(=O)c2ccc(S(=O)(=O)NCc3ccco3)cc2)cc1	.	.	-16%	-26%
COC(=O)c1c(NC(=S)NNC(=O)c2ccc(Cl)s2)sc(C(=O)N(C)C)c1C	-18	-3	16%	57%
COc1ccc(CN(C(=O)c2cc3ccccc3oc2=O)C2CCS(=O)(=O)C2)cc1OC (stereo not drawn)	98*	45*	15%	38%
Cc1cc(NC(=O)CSc2nccn2-c2cccc(Cl)c2)no1	-6	-1	-9%	-5%
Cc1nn2cnnc2c(C)c1Cc1c(F)cccc1Cl	-4	-1	.	17%
c1csc(-c2noc(CN3CCOCC3)n2)c1	41*	31*	110%	125%
CC(C)c1ccc(NC(=S)NCc2ccc3c(c2)OCO3)cc1	36	12	-17%	-30%
CC(=O)Nc1ccc(S(=O)(=O)Nc2cccc(-c3cn4c(n3)SCC4)c2)cc1	-4	-3	?	?
COc1ccc(OCC(O)CN(CCO)CC(O)Cn2ccc3ccccc32)cc1 (stereo not drawn)	-10	1	?	7%
O=C(Nc1ccc(C(=O)N2CCCC2)cc1)c1ccc(F)cc1Cl	13	11	-1%	46%
O=C(CNS(=O)(=O)c1c(Cl)cccc1Cl)OCc1csc(-c2ccccc2)n1	12	18*	30%	61%
COc1ccc(CNC(=O)CCSCc2cccc(Cl)c2)cc1	-9	-3	1%	77%
Cc1c(C(=O)N2CCCCC2)c(S(=O)(=O)NCc2ccc(Cl)cc2)c(C)n1C	-10	-2	-8%	-12%
Cc1ccc(-c2nc3ccccc3o2)cc1NC(=O)c1ccc2c(c1)OCO2	126*	50*	156%	.
SMILES	Shiga toxin inh	Cycloheximide cs	Pf growth 48h	Pf growth 96h
CCOC(=O)Cn1c(=O)oc2cc(S(=O)(=O)N3CCn4c3nc3ccccc34)ccc21	7	-2	-11%	15µM*
O=C(Nc1ccccc1Oc1ccccc1)c1ccccc1F	-2	-3	?	-3%
Cc1cc(Cl)ccc1OCCCC(=O)NCCN1C(=O)S/C(=C\c2cccnc2)C1=O	40	31*	16%	?
O=C(CCc1nnc(-c2ccc3c(c2)OCO3)o1)N1CCC(c2ccc(F)cc2)C1 (stereo not drawn)	108*	31*	8%	?
COc1ccc(C2=Nn3c(nnc3C(F)(F)F)SC2)cc1	-9	-1	-12%	-4%
Cc1cc2c(OCC(CNC(C)(C)C)OC(=O)c3ccccc3)cccc2[nH]1 (stereo not drawn)	.	.	?	-8%
O=[N+]([O-])c1ccc(O)c(/C=N/Nc2ccc(Cl)nn2)c1	21	11	0.41µM*	0.37µM*
O=C(O)C(NS(=O)(=O)c1ccc(F)cc1)c1ccccc1 (stereo not drawn)	-4	1	-2%	19%
